Test [1] in a line: anti-His antibody binders, primary screen, artefact control for SMM control protein annotation, biochemical, small-molecule microarray, 635 nm fluorescence (AID 1128).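 Note: score merges feature fluorescence with signal-to-noise for each printed compound spot.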 The note with it: anti-His Alexa647 antibody binding, higher = more signal.
For test [2], the system named is Human papillomavirus type 1a E7 protein (residues 1-88). Briefly: HPV1a E7 small-molecule binders, primary screen, biochemical, small-molecule microarray, residues 1-88, 635 nm (AID 1129). To be noted: small-molecule microarray binding, fluorescence 635 nm; higher = more signal.
The target of test [3] is Focal adhesion kinase 1 (Homo sapiens) (UniProt Q05397). The experiment in a line: small-molecule microarray binders of FAK, primary screen, biochemical, 635/667 nm fluorescence, BSA, DTT (AID 1130).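 Note: composite of spot emission at 667 nm and signal to noise over triplicate slides.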 To be noted: PTK2 binding, 635 nm fluorescence, higher = more signal.
Test [4] has as its system Fibrinogen (Alexa647-labelled). The experiment in a line: fibrinogen binders on compound microarrays, profiling panel, artefact control for SMM control-protein annotation, biochemical, small-molecule microarray, 635/667 nm fluorescence (AID 1131).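 Note: z-score merges 667 nm fluorescence with per-spot signal-to-noise over triplicate slides.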 To be noted: fibrinogen-A647 binding fluorescence, higher = more signal.
Test [5] has as its target Follistatin (Homo sapiens) (UniProt P19883). The experiment in a line: follistatin binders on small-molecule microarrays, primary screen, biochemical, small-molecule microarray, 635/667 nm fluorescence (AID 1132). To be noted: FST binding, 635 nm fluorescence, higher = more signal.
In test [6] the target is Fibroblast growth factor 2 (Homo sapiens) (UniProt P09038). Briefly: FGF2 binders on small-molecule microarrays, primary screen, biochemical, small-molecule microarray, 635/667 nm fluorescence (AID 1133). To be noted: small-molecule microarray binding, FGF2, fluorescence 635/667; higher = more signal.
Test [7] in a line: mitochondrial membrane potential change in A549 cells, profiling panel, cell-based, JC-1 fluorescence, basal, 24 h, 100 nL (AID 1138).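 Note: A549 lung adenocarcinoma cells under basal conditions with no added stimulus; test concentration not given here.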 To be noted: higher = more signal.
In the next test the test system is Lefty1. The experiment in a line: Lefty1 binders on small-molecule microarrays, primary screen, biochemical, small-molecule microarray, 635/667 nm fluorescence (AID 1139). To be noted: small-molecule microarray binding, fluorescence 635/667; higher = more signal.
The subject of test [8] is wheat germ agglutinin (Triticum aestivum), Alexa647-labelled. The experiment in a line: wheat germ agglutinin binders on compound microarrays, profiling panel, artefact control for SMM control-protein annotation, biochemical, small-molecule microarray, 635/667 nm fluorescence (AID 1140).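 Note: score merges 667 nm feature emission with signal to noise over triplicate slides.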 The note with it: WGA-A647 binding, 635 nm fluorescence, higher = more signal.
The target of test [9] is Luciferin 4-monooxygenase (Photinus pyralis) (UniProt P08659). The experiment in a line: firefly luciferase enzyme inhibitors, primary screen, biochemical, luminescence, purified enzyme, 2006 set (AID 1141).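 Note: cell-free assay with purified firefly luciferase at 100 ng per well in PBS; test concentration not given here.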 To be noted: SteadyGlo luminescence, 30 min, higher = more signal, called active from +8 up or from −8 down.
Test [10] relates to Wnt5a (protein binding on small-molecule microarray). Briefly: Wnt5a binders on small-molecule microarray, primary screen, biophysical, 635/667 nm fluorescence (AID 1142).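 Note: fluorescence read at 667 nm with signal to noise per printed feature.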 To be noted: 635 nm fluorescence, higher = more signal.
Test [11] is described as follows: cell viability in Huh7 cells, primary screen, cytotoxicity control for HCV replication inhibitor project, CellTiter-Glo luminescence, basal, 48 h (AID 1143).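 Note: Huh7 hepatoma cells carrying a hepatitis C replication reporter with no stimulus; test concentration not given here.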 To be noted: Huh7 HCV replicon, higher = more signal, called active from +8 up or from −8 down. For orientation: Cellular ATP, detected with luciferase, serves as a proxy for viable cell number.
Test [12] can be described thus: P. aeruginosa biofilm formation inhibitors, primary screen, PAO1 strain, BacTiter-Glo luminescence, LB-PBS (AID 1144). To be noted: 12 h, higher = more signal.
Test [13] in a line: CREB reporter modulators without forskolin, primary screen, cell-based, PC12, CRE-LacZ reporter, unstimulated (AID 1145). To be noted: no forskolin, luminescence, 4.5 h, higher = more signal, called active from +8 up or from −8 down.
Test [14] in a line: CREB reporter modulators under forskolin, primary screen, cell-based, PC12, CRE-LacZ reporter, forskolin-stimulated (AID 1146).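 Note: PC12 cells with 6xCRE LacZ reporter stimulated by forskolin 10 µM; beta-galactosidase reporter signal reflecting CREB driven transcription.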 The note with it: luminescence, 4.5 h, higher = more signal, called active from +8 up or from −8 down.
Test [15] addresses Streptavidin (Streptomyces avidinii) (UniProt P22629). Briefly: streptavidin binders on small-molecule microarray, primary screen, artefact control for SMM compound annotation, biophysical, 635/667 nm fluorescence (AID 1147).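 Note: signal reflects streptavidin binding to arrayed compounds as a control protein.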 To be noted: streptavidin binding, higher = more signal.
Test [16] in a line: small-molecule binders of probe aInhba, primary screen, biochemical, small-molecule microarray, 635/667 nm fluorescence (AID 1148).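 Note: score merges 667nm spot fluorescence with signal-to-noise for antibody binding to printed compounds.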 To be noted: higher = more signal.
Test [17] has as its target Torsin-1A (Homo sapiens) (UniProt O14656). Briefly: torsin A binders from cell lysate, primary screen, small-molecule microarray, wild-type, 635/667 nm (AID 1149). To be noted: COS7 hTOR1A-WT lysate, 635 nm fluorescence, higher = more signal.
The target is the same in test [18]. The experiment in a line: small-molecule binders of mutant TOR1A in lysate, primary screen, cell lysate, small-molecule microarray, COS7 lysate, 635/667 nm fluorescence (AID 1150).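 Note: score pools 667 nm emission and signal to noise measuring lysate protein binding.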 The note with it: COS7 hTOR1A mutant lysate, 635 nm fluorescence, higher = more signal.
Test [19] deals with Sonic hedgehog protein (Shh). The experiment in a line: small-molecule binders of Shh protein, primary screen, biochemical, small-molecule microarray, 635/667 nm fluorescence (AID 1151).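 Note: Shh protein binding to compounds spotted on small-molecule microarray slides; score combines spot fluorescence intensity with signal-to-noise across triplicate slides.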 The note with it: small-molecule microarray binding, 635 nm fluorescence; higher = more signal.

Molecules are shown by their SMILES. Active and inactive are the calls of the source. Unless noted, the rule behind the calls is not given here.

Fibroblast growth factor 2 (Homo sapiens), sequence (P09038 whole entry, looked up): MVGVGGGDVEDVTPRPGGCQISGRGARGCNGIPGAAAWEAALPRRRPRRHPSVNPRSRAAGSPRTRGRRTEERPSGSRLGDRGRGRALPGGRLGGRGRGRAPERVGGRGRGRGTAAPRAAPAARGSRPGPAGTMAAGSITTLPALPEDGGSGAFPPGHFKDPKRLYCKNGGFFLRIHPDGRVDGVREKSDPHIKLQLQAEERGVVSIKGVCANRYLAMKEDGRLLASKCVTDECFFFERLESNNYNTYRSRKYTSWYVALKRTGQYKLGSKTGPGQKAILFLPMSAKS
Torsin-1A (Homo sapiens), sequence (O14656 whole entry, looked up): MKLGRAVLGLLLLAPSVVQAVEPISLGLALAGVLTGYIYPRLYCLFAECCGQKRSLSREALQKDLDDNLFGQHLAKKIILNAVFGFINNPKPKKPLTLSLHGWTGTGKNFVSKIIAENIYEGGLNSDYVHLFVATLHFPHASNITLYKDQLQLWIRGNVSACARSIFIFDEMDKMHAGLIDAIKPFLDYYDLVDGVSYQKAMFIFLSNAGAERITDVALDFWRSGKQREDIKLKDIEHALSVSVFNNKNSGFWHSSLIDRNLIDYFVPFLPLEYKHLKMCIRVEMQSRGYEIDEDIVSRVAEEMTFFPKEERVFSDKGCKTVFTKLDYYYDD
Luciferin 4-monooxygenase (Photinus pyralis), sequence (P08659 whole entry, looked up): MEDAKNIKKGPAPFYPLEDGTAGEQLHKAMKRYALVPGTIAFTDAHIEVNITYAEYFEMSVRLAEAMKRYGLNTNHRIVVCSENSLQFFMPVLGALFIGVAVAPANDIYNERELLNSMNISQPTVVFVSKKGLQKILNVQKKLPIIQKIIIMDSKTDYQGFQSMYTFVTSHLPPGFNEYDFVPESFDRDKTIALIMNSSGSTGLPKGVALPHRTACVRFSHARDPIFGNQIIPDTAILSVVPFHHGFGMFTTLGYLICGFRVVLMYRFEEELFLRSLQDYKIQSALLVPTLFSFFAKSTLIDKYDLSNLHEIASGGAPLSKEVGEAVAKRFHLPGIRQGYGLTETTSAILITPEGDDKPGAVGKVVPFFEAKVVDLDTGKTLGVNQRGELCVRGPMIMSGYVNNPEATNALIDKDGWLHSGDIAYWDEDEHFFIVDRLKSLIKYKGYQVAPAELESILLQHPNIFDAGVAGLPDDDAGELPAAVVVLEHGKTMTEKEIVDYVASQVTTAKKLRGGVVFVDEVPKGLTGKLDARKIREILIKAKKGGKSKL
Focal adhesion kinase 1 (Homo sapiens), sequence (Q05397 whole entry, looked up): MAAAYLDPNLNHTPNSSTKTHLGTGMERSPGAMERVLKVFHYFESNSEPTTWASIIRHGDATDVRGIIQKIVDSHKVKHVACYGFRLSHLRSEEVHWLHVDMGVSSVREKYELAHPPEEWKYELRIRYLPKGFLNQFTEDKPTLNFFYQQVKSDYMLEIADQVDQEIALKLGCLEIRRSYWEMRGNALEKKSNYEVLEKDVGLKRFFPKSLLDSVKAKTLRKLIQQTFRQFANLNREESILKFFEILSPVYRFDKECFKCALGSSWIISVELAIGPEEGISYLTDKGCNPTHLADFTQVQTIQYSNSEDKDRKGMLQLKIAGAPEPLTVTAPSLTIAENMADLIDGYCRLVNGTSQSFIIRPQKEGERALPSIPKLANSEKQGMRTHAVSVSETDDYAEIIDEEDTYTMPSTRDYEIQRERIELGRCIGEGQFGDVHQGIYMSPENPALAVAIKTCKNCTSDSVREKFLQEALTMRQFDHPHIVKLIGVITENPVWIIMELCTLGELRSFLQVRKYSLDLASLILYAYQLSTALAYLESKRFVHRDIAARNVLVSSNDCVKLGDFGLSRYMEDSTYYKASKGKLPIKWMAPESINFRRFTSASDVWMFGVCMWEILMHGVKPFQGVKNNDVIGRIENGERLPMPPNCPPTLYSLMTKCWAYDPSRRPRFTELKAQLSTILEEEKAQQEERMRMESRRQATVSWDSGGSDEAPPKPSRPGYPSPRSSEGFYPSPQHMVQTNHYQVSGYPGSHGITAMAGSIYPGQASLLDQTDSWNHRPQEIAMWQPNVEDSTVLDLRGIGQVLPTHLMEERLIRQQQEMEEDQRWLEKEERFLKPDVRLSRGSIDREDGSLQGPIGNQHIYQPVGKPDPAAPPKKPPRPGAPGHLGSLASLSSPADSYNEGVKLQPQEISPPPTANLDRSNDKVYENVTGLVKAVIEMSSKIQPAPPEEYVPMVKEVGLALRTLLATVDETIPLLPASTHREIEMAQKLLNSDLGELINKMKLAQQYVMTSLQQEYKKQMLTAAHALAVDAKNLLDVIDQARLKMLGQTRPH
Streptavidin (Streptomyces avidinii), sequence (P22629 whole entry, looked up): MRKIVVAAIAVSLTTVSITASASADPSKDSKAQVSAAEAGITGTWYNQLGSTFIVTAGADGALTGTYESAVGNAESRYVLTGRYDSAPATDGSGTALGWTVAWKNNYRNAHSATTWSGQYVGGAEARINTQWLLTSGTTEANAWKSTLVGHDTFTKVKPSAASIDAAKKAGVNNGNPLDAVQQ
Follistatin (Homo sapiens), sequence (P19883 whole entry, looked up): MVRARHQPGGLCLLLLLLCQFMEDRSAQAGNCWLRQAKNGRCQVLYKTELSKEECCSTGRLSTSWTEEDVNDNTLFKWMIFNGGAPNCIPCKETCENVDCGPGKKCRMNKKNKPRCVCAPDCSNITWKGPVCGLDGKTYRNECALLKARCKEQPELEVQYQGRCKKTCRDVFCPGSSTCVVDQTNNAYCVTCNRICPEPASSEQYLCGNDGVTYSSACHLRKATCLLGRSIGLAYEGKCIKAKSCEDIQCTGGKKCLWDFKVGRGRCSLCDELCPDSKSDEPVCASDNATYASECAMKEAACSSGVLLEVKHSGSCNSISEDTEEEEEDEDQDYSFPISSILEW

Regarding `CC1CC/C=C\[C@H]2OC34C=CCN(Cn5nnc6ccccc65)C(=O)[C@H]3N(CCCCCO)C(=O)[C@@H]4C2C(=O)O1` (stereo not given in full), the composite z-score in [1] is 0.429; in test [2], -1.48; in [3], -0.281; in test [4], -2.26; in test [5], -1.16; in test [6] it was -1.69. For the same compound, the composite z-score in the test on Lefty1 was -0.425; in [8] it was 1.24; in [10], -0.613; in [15], -1.76; in [16] it was -0.176; in the test with Torsin-1A (Homo sapiens) [17] it was -2.12. For the same compound, the composite z-score in the test with Torsin-1A (Homo sapiens) [18] is -1.12; in test [19], -0.124. The z-score in test [7] is 0.114; in test [9], 0.932 (inactive); in test [11], -1.2 (inactive); in [12], -0.989 (inactive); in test [13], 0.0524 (inactive); in test [14], -0.567 (inactive).
Take `CC(=O)NCCCC[C@@H]1NC(=O)[C@H]2C[C@@H](C(=O)NCCCCCNC(=O)CS)[C@@H](c3ccc(O)cc3)N2C1=O`: the composite z-score in test [1] is 2.12; in test [2] it was -0.15; in test [3], 0.167; in [4] it was -0.355; in test [5] it was 0.769; in test [6], 0.424. The composite z-score in the test on Lefty1 was -0.272; in [8], -0.0796; in [10], 0.0736; in test [15] it was -0.502; in test [16], 0.0391; with Torsin-1A (Homo sapiens) [17], 0.261. In addition, the composite z-score with Torsin-1A (Homo sapiens) [18] is -0.711; in [19], 0.468. In addition, the z-score in test [7] was 0.139; in test [9], -2.56 (inactive); in test [11], -0.47 (inactive); in test [12] it was -0.589 (inactive); in test [13], -0.122 (inactive); in test [14], -0.112 (inactive).
Take `O=C(NCc1ccccc1)[C@@H]1c2ccccc2C(=O)N(C2Cc3ccccc3C2)[C@H]1c1ccc(CO)cc1`: the composite z-score in test [1] was found to be 0.526; in [2] it was 1.17; in [3], 0.166; in test [4], 0.299; in test [5] it was 0.957; in test [6], 0.892. For the same compound, the composite z-score in the test with Lefty1 was 0.459; in [8], 1.1; in [10] it was 0.303; in test [15], 0.49; in test [16], 0.196; with Torsin-1A (Homo sapiens) [17], -0.0754. For the same compound, the composite z-score with Torsin-1A (Homo sapiens) [18] was 0.165; in test [19] it was 1.31. Moreover, the z-score in [7] was 0.353; in test [9], 0.111 (inactive); in test [11] it was -0.746 (inactive); in test [12], 0.317 (inactive); in [13], 0.764 (inactive); in [14], 0.134 (inactive).
Regarding `CCOC(=O)C[C@H]1[C@H](OC(=O)c2ccc(-c3ccccc3)cc2)[C@@H](NC(=O)c2ccccc2)c2cc(OCCCO)ccc2N1C(=O)Cc1ccc(OC)cc1`, the composite z-score in [1] was -0.913; in test [2], -0.509; in [3], -0.355; in test [4], -0.264; in test [5] it was -0.434; in test [6], 0.1. The composite z-score in the test with Lefty1 was -0.336; in [8], -0.126; in [10], 0.0137; in [15], -0.238; in test [16], 0.0001; with Torsin-1A (Homo sapiens) [17] it was -0.0369. The values for the composite z-score (with Torsin-1A (Homo sapiens) [18]; in test [19]) were -0.456 and 0.0151, respectively. Further, the z-score in test [7] is 1.45; in test [9] it was -0.938 (inactive); in test [11], 0.0974 (inactive); in test [12], -0.962 (inactive); in [13], 0.0035 (inactive); in [14], -0.701 (inactive).
For the compound `COCCCNC(=O)[C@@]1(CCS(=O)(=O)c2ccccc2)N=C(c2ccc(OCCCO)cc2)O[C@H]1c1ccccc1N=[N+]=[N-]`, the composite z-score in test [1] was 0.328; in test [2] it was 1.25; in test [3] it was -0.0191; in [4] it was 1.02; in test [5], 1.3; in [6] it was 0.786. Also, the composite z-score in the test on Lefty1 came out at 1.27; in test [8], 1.01; in test [10], 1.04; in [15], 0.985; in test [16], 0.467; with Torsin-1A (Homo sapiens) [17] it was 0.765. Also, the composite z-score with Torsin-1A (Homo sapiens) [18] amounted to 1.49; in test [19] it was 1.72. Besides, the z-score was -0.341 in test [7]; -8.3 (active) in [9]; -5.54 (inactive) in test [11]; -0.372 (inactive) in test [12]; 0.0451 (inactive) in test [13]; -1.15 (inactive) in test [14].

(Values after PubChem BioAssay.)
